Shown is part of a subset that was picked to be rich in the strongest signals.
Legend:
Experiment in all cases: glycan array binding signal (z-score within array); higher = stronger binding
Conditions in all cases: glycan notation: IUPAC condensed, linker removed
[1] = target: Fuc(a1-2)Gal(b1-4)GlcNAc(b1-6)GalNAc
Procedure, shortened: (§1)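 The binding signal is a Z-score computed within each array and averaged over linkers. Arrays of the same protein sequence at different concentrations or buffers were also averaged together. Data originate from 3228 arrays in the Consortium for Functional Glycomics database, kept only where the protein sequence was available.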

[2] = target: Fuc(a1-2)[Gal(a1-3)]Gal(b1-4)GlcNAc(b1-3)GalNAc
Procedure, shortened: as §1

[3] = target: Fuc(a1-2)[GalNAc(a1-3)]Gal(b1-4)GlcNAc(b1-6)GalNAc
Procedure, shortened: as §1

[4] = target: Fuc(a1-2)[GalNAc(b1-3)]Gal
Procedure, shortened: as §1

[5] = target: Fuc(a1-3)[GalNAc(b1-4)]GlcNAc6S
Procedure, shortened: as §1

Gal(a1-3)Gal(b1-4)GlcNAc = target: Gal(a1-3)Gal(b1-4)GlcNAc
Procedure, shortened: as §1

[6] = target: Gal(a1-3)Gal(b1-4)GlcNAc(b1-6)GalNAc
Procedure, shortened: as §1

[7] = target: Gal(b1-3)GlcNAc(b1-3)Gal(b1-4)[Fuc(a1-3)]GlcNAc(b1-6)[Gal(b1-3)GlcNAc(b1-3)]Gal(b1-4)Glc
Procedure, shortened: as §1

[8] = target: Gal(b1-4)GlcNAc(b1-3)Gal(b1-3)GalNAc
Procedure, shortened: as §1

[9] = target: Gal(b1-4)GlcNAc(b1-3)Gal(b1-4)GlcNAc(b1-3)Gal(b1-4)GlcNAc(b1-3)Gal(b1-4)GlcNAc(b1-2)Man(a1-3)[Gal(b1-4)GlcNAc(b1-3)Gal(b1-4)GlcNAc(b1-3)Gal(b1-4)GlcNAc(b1-3)Gal(b1-4)GlcNAc(b1-2)Man(a1-6)]Man(b1-4)GlcNAc(b1-4)[Fuc(a1-6)]GlcNAc
Procedure, shortened: as §1

[10] = target: Gal(b1-4)GlcNAc(b1-3)Gal(b1-4)GlcNAc(b1-3)Gal(b1-4)GlcNAc(b1-3)Gal(b1-4)GlcNAc(b1-3)Gal(b1-4)GlcNAc(b1-3)Gal(b1-4)GlcNAc(b1-2)Man(a1-3)[Gal(b1-4)GlcNAc(b1-3)Gal(b1-4)GlcNAc(b1-3)Gal(b1-4)GlcNAc(b1-3)Gal(b1-4)GlcNAc(b1-3)Gal(b1-4)GlcNAc(b1-3)Gal(b1-4)GlcNAc(b1-2)Man(a1-6)]Man(b1-4)GlcNAc(b1-4)GlcNAc
Procedure, shortened: as §1

[11] = target: Gal(b1-4)GlcNAc(b1-3)Gal(b1-4)[Fuc(a1-3)]GlcNAc(b1-3)Gal(b1-4)[Fuc(a1-3)]GlcNAc
Procedure, shortened: as §1

[12] = target: Gal(b1-4)GlcNAc(b1-3)[Gal(b1-4)GlcNAc(b1-6)]Gal(b1-4)GlcNAc
Procedure, shortened: as §1

[13] = target: Gal3S(b1-4)[Fuc(a1-3)]Glc6S
Procedure, shortened: as §1

[14] = target: Gal3S(b1-4)[Fuc(a1-3)]GlcNAc6S
Procedure, shortened: as §1

GalNAc(a1-3)Gal = target: GalNAc(a1-3)Gal
Procedure, shortened: as §1

GalNAc(b1-3)Gal = target: GalNAc(b1-3)Gal
Procedure, shortened: as §1

[15] = target: GalNAc(b1-3)Gal(a1-4)Gal(b1-4)GlcNAc(b1-3)Gal(b1-4)Glc
Procedure, shortened: as §1

[16] = target: GalNAc(b1-3)Gal(a1-6)Gal(b1-4)Glc
Procedure, shortened: as §1

GalNAc(b1-4)GlcNAc6S = target: GalNAc(b1-4)GlcNAc6S
Procedure, shortened: as §1

GalNAc4S6S(b1-4)GlcNAc = target: GalNAc4S6S(b1-4)GlcNAc
Procedure, shortened: as §1

[17] = target: Glc(a1-6)Glc(a1-6)Glc(a1-6)Glc
Procedure, shortened: as §1

[18] = target: GlcNAc(a1-4)Gal(b1-4)GlcNAc(b1-3)Gal(b1-4)Glc
Procedure, shortened: as §1

[19] = target: GlcNAc(b1-3)Gal(b1-4)GlcNAc(b1-3)Gal(b1-4)GlcNAc(b1-3)Gal(b1-4)GlcNAc(b1-3)Gal(b1-4)GlcNAc(b1-2)[GlcNAc(b1-3)Gal(b1-4)GlcNAc(b1-3)Gal(b1-4)GlcNAc(b1-3)Gal(b1-4)GlcNAc(b1-3)Gal(b1-4)GlcNAc(b1-6)]Man(a1-6)[GlcNAc(b1-3)Gal(b1-4)GlcNAc(b1-3)Gal(b1-4)GlcNAc(b1-3)Gal(b1-4)GlcNAc(b1-3)Gal(b1-4)GlcNAc(b1-2)Man(a1-3)]Man(b1-4)GlcNAc(b1-4)[Fuc(a1-6)]GlcNAc
Procedure, shortened: as §1

[20] = target: GlcNAc(b1-3)Gal(b1-4)GlcNAc(b1-6)[GlcNAc(b1-3)Gal(b1-3)]GalNAc
Procedure, shortened: as §1

GlcNAc(b1-3)GalNAc = target: GlcNAc(b1-3)GalNAc
Procedure, shortened: as §1

[21] = target: GlcNAc(b1-3)[GlcNAc(b1-6)]GalNAc
Procedure, shortened: as §1

GlcNAc(b1-6)GalNAc = target: GlcNAc(b1-6)GalNAc
Procedure, shortened: as §1

[22] = target: Kdn(a2-3)Gal(b1-4)[Fuc(a1-3)]GlcNAc
Procedure, shortened: as §1

Man(a1-6)Man = target: Man(a1-6)Man
Procedure, shortened: as §1

[23] = target: Neu5Ac(a2-3)Gal(b1-3)GalNAc(b1-4)[Neu5Ac(a2-8)Neu5Ac(a2-3)]Gal(b1-4)Glc
Procedure, shortened: as §1

[24] = target: Neu5Ac(a2-3)Gal(b1-3)GalNAc6S
Procedure, shortened: as §1

[25] = target: Neu5Ac(a2-3)Gal(b1-3)GlcNAc(b1-2)Man
Procedure, shortened: as §1

[26] = target: Neu5Ac(a2-3)Gal(b1-3)GlcNAc(b1-2)Man(a1-3)[Neu5Ac(a2-3)Gal(b1-3)GlcNAc(b1-2)Man(a1-6)]Man(b1-4)GlcNAc(b1-4)GlcNAc
Procedure, shortened: as §1

[27] = target: Neu5Ac(a2-3)Gal(b1-4)GlcNAc(b1-2)Man(a1-3)[GlcNAc(b1-4)][Neu5Ac(a2-3)Gal(b1-4)GlcNAc(b1-2)Man(a1-6)]Man(b1-4)GlcNAc(b1-4)GlcNAc
Procedure, shortened: as §1

[28] = target: Neu5Ac(a2-3)Gal(b1-4)GlcNAc(b1-2)[Neu5Ac(a2-3)Gal(b1-4)GlcNAc(b1-4)]Man(a1-3)[GlcNAc(b1-4)][Neu5Ac(a2-3)Gal(b1-4)GlcNAc(b1-2)[Neu5Ac(a2-3)Gal(b1-4)GlcNAc(b1-6)]Man(a1-6)]Man(b1-4)GlcNAc(b1-4)GlcNAc
Procedure, shortened: as §1

[29] = target: Neu5Ac(a2-3)Gal(b1-4)GlcNAc(b1-3)[Neu5Ac(a2-3)Gal(b1-4)GlcNAc(b1-6)]GalNAc
Procedure, shortened: as §1

[30] = target: Neu5Ac(a2-3)Gal(b1-4)GlcNAc6S
Procedure, shortened: as §1

[31] = target: Neu5Ac(a2-3)Gal(b1-4)[Fuc(a1-3)]GlcNAc
Procedure, shortened: as §1

[32] = target: Neu5Ac(a2-3)Gal(b1-4)[Fuc(a1-3)]GlcNAc(b1-6)[Gal(b1-3)]GalNAc
Procedure, shortened: as §1

[33] = target: Neu5Ac(a2-3)Gal6S(b1-4)GlcNAc
Procedure, shortened: as §1

Neu5Ac(a2-8)Neu5Ac = target: Neu5Ac(a2-8)Neu5Ac
Procedure, shortened: as §1

[34] = target: Neu5Gc(a2-3)Gal(b1-3)GlcNAc
Procedure, shortened: as §1

B1: Cohesin-hDCIR (Homo sapiens) (protein)
chain: LDDLDAVRIKVDTVNAKPGDTVRIPVRFSGIPSKGIANCDFVYSYDPNVLEIIEIEPGDIIVDPNPDKSFDTAVYPDRKIIVFLFAEDSGTGAYAITKDGVFATIVAKVKEGAPNGLSVIKFVEVGGFANNDLVEQKTQFFDGGANVGDTTEPATPTTPVTTPTTTDDLDAASQKYSQLLEKKTTKELVHTTLECVKKNMPVEETAWSCCPKNWKSFSSNCYFISTESASWQDSEKDCARMEAHLLVINTQEEQDFIFQNLQEESAYFVGLSDPEGQRHWQWVDQTPYNESSTFWHPREPSDPNERCVVLNFRKSPKRWGWNDVNCLGPQRSVCEMMKIHLHHHHHH
glycan array binding signal (z-score) [1]: 5.99
glycan array binding signal (z-score) [2]: -0.635
glycan array binding signal (z-score) [3]: 5.33
glycan array binding signal (z-score) [4]: 3.31
glycan array binding signal (z-score) [5]: 0.081
glycan array binding signal (z-score) (Gal(a1-3)Gal(b1-4)GlcNAc): -0.455
glycan array binding signal (z-score) [6]: 5.08
glycan array binding signal (z-score) [7]: -0.655
glycan array binding signal (z-score) [8]: -0.458
glycan array binding signal (z-score) [9]: 2.82
glycan array binding signal (z-score) [10]: -0.417
glycan array binding signal (z-score) [11]: -0.584
glycan array binding signal (z-score) [12]: -0.335
glycan array binding signal (z-score) [13]: -0.343
glycan array binding signal (z-score) [14]: 3.25
glycan array binding signal (z-score) (GalNAc(a1-3)Gal): 1.17
glycan array binding signal (z-score) (GalNAc(b1-3)Gal): 3.75
glycan array binding signal (z-score) [15]: 4.3
glycan array binding signal (z-score) [16]: 5.47
glycan array binding signal (z-score) (GalNAc(b1-4)GlcNAc6S): 0.86
glycan array binding signal (z-score) (GalNAc4S6S(b1-4)GlcNAc): -0.659
glycan array binding signal (z-score) [17]: -0.038
glycan array binding signal (z-score) [18]: -0.696
glycan array binding signal (z-score) [19]: -0.597
glycan array binding signal (z-score) [20]: -0.546
glycan array binding signal (z-score) (GlcNAc(b1-3)GalNAc): -0.415
glycan array binding signal (z-score) [21]: -0.401
glycan array binding signal (z-score) (GlcNAc(b1-6)GalNAc): 4.02
glycan array binding signal (z-score) [22]: -0.218
glycan array binding signal (z-score) (Man(a1-6)Man): 3.2
glycan array binding signal (z-score) [23]: -0.554
glycan array binding signal (z-score) [24]: 1.41
glycan array binding signal (z-score) [25]: -0.373
glycan array binding signal (z-score) [26]: -0.312
glycan array binding signal (z-score) [27]: -0.66
glycan array binding signal (z-score) [28]: -0.508
glycan array binding signal (z-score) [29]: 0.114
glycan array binding signal (z-score) [30]: -0.518
glycan array binding signal (z-score) [31]: -0.342
glycan array binding signal (z-score) [32]: -0.187
glycan array binding signal (z-score) [33]: -0.608
glycan array binding signal (z-score) (Neu5Ac(a2-8)Neu5Ac): -0.297
glycan array binding signal (z-score) [34]: -0.174

Reference: the supplement of paper PMC8728848
